Assay outcomes (PubChem BioAssay)
Only some compounds are listed: those with a hit (about 1.6% of all), similar ones and a draw of the others.
p97 inhibitor – inhibitors of human p97 ATPase, primary screen, biochemical; AID 1481, 2009; inhibition, % at 8 µM; 220,000 tested, 0.42% active; recombinant p97 ATPase, Kinase-Glo ATP luminescence, 3 h; Transitional endoplasmic reticulum ATPase (Homo sapiens), P55072; in the data active means inhibition above about 15%
Hsp70 activator – Hsp70 transcriptional activators, primary screen, cell-based, HeLa, Hsp70 promoter luciferase, luminescence, 10 µM; HeLa Hsp70 promoter luciferase reporter; scaled: vehicle 0, proteasome-inhibitor control 100%; activation, % at 10 µM; 200,000 tested, 0.04% active;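 active means activation above the mean across all tested compounds plus 3 SD, cutoff set per campaign, cut at about 5.5% in these data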
Wee1 stabilizer – Wee1 degradation inhibitors, primary screen, cell-based, HeLa, Wee1K328M-luciferase, luminescence; AID 1321, 2008; HeLa Luc-Wee1K328M stability; 100% = proteasome inhibitor MG132 effect; 220,000 tested, 1.2% active; reporter increase, % at 5 µM;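 active means activation above the mean of all tested compounds plus 3 SD, set per screening run, cut at about 8.8% in these data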;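 further: cells exposed to compound for 20 h before luminescence read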
Target sequence (P30291 whole entry K328M): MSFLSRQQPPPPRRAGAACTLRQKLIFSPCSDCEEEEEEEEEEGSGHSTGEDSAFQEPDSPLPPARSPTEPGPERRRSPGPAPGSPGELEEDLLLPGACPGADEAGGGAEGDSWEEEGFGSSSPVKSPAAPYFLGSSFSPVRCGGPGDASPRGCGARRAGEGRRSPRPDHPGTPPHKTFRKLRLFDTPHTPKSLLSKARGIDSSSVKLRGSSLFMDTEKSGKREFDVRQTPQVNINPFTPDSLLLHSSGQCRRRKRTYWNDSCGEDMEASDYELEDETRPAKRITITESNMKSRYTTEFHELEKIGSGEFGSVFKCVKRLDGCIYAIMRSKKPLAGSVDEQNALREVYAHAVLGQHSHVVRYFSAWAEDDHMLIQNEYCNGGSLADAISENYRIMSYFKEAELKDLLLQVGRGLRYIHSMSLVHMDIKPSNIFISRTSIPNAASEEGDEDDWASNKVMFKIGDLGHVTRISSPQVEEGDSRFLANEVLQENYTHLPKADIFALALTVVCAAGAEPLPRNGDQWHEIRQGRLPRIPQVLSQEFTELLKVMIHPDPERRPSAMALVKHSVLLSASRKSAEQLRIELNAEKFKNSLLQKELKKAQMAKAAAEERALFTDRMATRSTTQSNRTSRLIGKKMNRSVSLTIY
HSV augment – enhancers of HSV replication in host cells, fold increase, host cell viability; HSV replication augmentation in cells; maximum fold increase; 220,000 tested, 0.005% active; AID 1956, 2009; in the data active means maximum fold increase above about 1.5; tested in PC3 cells
DTT redox prof – compounds producing H2O2 with reducing agent – biochemical, NIH compound library profiling, artefact control for MLSCN library redox annotation, primary screen | AID 878, 2007 | DTT-dependent redox cycling H2O2, phenol red/HRP absorbance; 100% = 100 µM peroxide control, 0% = buffer | activation, % at 10 µM | 200,000 tested, 0.03% active;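 active means activation of at least 50% relative to the plate's high and low controls in the primary single-dose screen; inactive means activation below 50%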;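 further: compound incubated with DTT at 0.8 mM final as the reducing agent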
Wee1 stab conf – Wee1 degradation inhibitors, confirmation, cell-based, HeLa, Wee1K328M-luciferase, luminescence, triplicate; 1,100 tested, 4% active; AID 1410, 2008; activation, % at 5 µM; HeLa Luc-Wee1K328M degradation; vehicle 0%, proteasome-blocked wells 100%; shares compounds with Wee1 stabilizer; in the data active means activation above about 8.9%
Large screens that a line does not name were inactive (follow-up assays come after a bar, where shown).

COc1ccc(-n2cc(CNCC3CC(=O)N(C4CC4)C3)c(-c3ccccc3Cl)n2)cc1 (configuration not stated)	none
Cc1ccnc(NC(=O)c2cc3ccccc3oc2=O)c1	Wee1 stabilizer 13 | Wee1 stab conf inactive
O=C(Cc1cccs1)NCCSc1c(-c2ccc(Cl)cc2)[nH]c2ccccc12	Wee1 stabilizer 12.7 (no result: HSV augment) | Wee1 stab conf inactive
COc1ccc(C2=NN(S(=O)(=O)c3ccccc3)C(c3ccccc3)C2)cc1 (configuration not stated)	Wee1 stabilizer 11 (no result: Hsp70 activator, DTT redox prof) | Wee1 stab conf inactive
COC(=O)c1cnc2c(c1C(=O)OC)c(=O)n(C)c(=O)n2C	none
CC1CC(C)CN(C(=O)c2ccc3c(c2)N(Cc2ccccc2)CCS3)C1 (configuration not stated)	Wee1 stabilizer 12.7 | Wee1 stab conf inactive
Cc1cc(F)ccc1S(=O)(=O)Nc1ccccc1C(=O)Nc1ccccc1-c1nc2ccccc2[nH]1	none
Cc1ccc(C)c(/C(O)=C2\C(=O)C(=O)N(CCCn3ccnc3)C2c2ccncc2)c1 (configuration not stated)	none
CC(C)(C)C(=O)c1cnc(Nc2ccccc2Cl)s1	Wee1 stabilizer 16 | Wee1 stab conf inactive
Cc1ccc2c(COC(=O)c3n[nH]c4ccccc34)cc(=O)oc2c1	Wee1 stabilizer 14 | Wee1 stab conf inactive
CCN(C(=O)COC(=O)c1cn(-c2ccccc2)nc1-c1ccccc1)C1CCS(=O)(=O)C1 (configuration not stated)	none
O=C(NCC1CCCO1)c1ccc2c(c1)C(=O)N(C1CCCCC1)C2=O (configuration not stated)	none
COCCNC(C)C(=O)C12CC3CC(CC(C3)C1)C2 (configuration not stated)	none
Cn1c(=NC(=O)c2ccccc2[N+](=O)[O-])sc2cccc(F)c21	Wee1 stabilizer 17 (no result: Hsp70 activator, DTT redox prof) | Wee1 stab conf inactive
CN(Cc1c(F)cccc1Cl)C(=O)C1CC(=O)N(CCc2ccccc2)C1 (configuration not stated)	Wee1 stabilizer 12 | Wee1 stab conf inactive
O=C(CSC1=NCCN1)C1COc2ccccc2O1 (configuration not stated)	Wee1 stabilizer 12 | Wee1 stab conf inactive
CCN(CC)c1ccc(NC(=O)COc2ccccc2C#N)cc1S(=O)(=O)Nc1ccc(OC)cc1	none
O=C1C2=C(CCCC2)C(=O)N1c1cccc(OCCBr)c1	none
O=C(CNC(c1ccccc1)c1ccccc1)Nc1c(F)cccc1F	none
CCn1c(=S)[nH]c2cc(S(=O)(=O)N3CCCCC3)ccc21	none
O=C(CSc1nnc(C2COc3ccccc3O2)o1)N1CCCc2ccccc21 (configuration not stated)	none
CCOC(=O)c1cnc(SCC#N)nc1N	Wee1 stabilizer 13.2 (no result: Hsp70 activator, DTT redox prof) | Wee1 stab conf inactive
O=C(c1ccc(Br)o1)N1CCc2ccccc21	Wee1 stabilizer 13 | Wee1 stab conf inactive
COc1cc(-c2nc3ccccn3c2/N=C/c2cccc(F)c2)ccc1O	none
Cc1ccc(-c2[nH]ncc2/C=N/n2c(COc3ccccc3)nc3ccccc3c2=O)cc1	none
CCOC(=O)c1[nH]c(C)c(CN(C(C)=O)c2ccc(OCC)cc2)c1C	Wee1 stabilizer 13 | Wee1 stab conf inactive
O=C(NCCCN1CCOCC1)c1ccc(CS(=O)(=O)c2cccc(C(F)(F)F)c2)o1	none
O=C(NCCc1ccccc1)c1c(F)c(F)c(F)c(F)c1F	Wee1 stabilizer 24 | Wee1 stab conf inactive
COCc1nnc(NC(=O)c2ccc(NC(C)=O)cc2)s1	none
CC(C)CCNC(=S)Nc1ccc2nc3n(c(=O)c2c1)CCCCC3	Wee1 stabilizer 11.2 | Wee1 stab conf inactive
Cc1nc(NC(=O)CSc2nnc(-c3ccc4c(c3)OCO4)o2)c(Cl)cc1Cl	Wee1 stabilizer 11 | Wee1 stab conf inactive
CCCCCOc1ccc(Cn2ccnc2)cc1[N+](=O)[O-]	none
CCn1c(SCC(=O)c2ccccc2)nnc1-c1cnccn1	none
COC(=O)C1=C(N)Oc2cc(C)n(Cc3ccncc3)c(=O)c2C1c1cccnc1 (configuration not stated)	Wee1 stabilizer 13.9 | Wee1 stab conf inactive
Cc1ccccc1OCc1nc2ccccc2c(=O)n1/N=C/c1cn[nH]c1-c1ccccc1	Wee1 stabilizer 10.9 | Wee1 stab conf inactive
O=C(COc1ccccc1[N+](=O)[O-])NNC(=O)Nc1cccc2ccccc12	Wee1 stabilizer 16.0 | Wee1 stab conf inactive
Cc1cccc(C)c1NC(=O)NCCCN1CCN(c2ccccc2)CC1	Wee1 stabilizer 11 | Wee1 stab conf inactive
COC(=O)c1cnc(N2CCCN(S(=O)(=O)c3ccccc3)CC2)nc1C(F)(F)F	none (no result: Hsp70 activator, DTT redox prof)
O=C(CC1C(=O)NCCN1Cc1c(F)cccc1Cl)NCCC1=CCCCC1 (configuration not stated)	none
Cc1ccc2nc3c(cc(C(=O)NCCCn4ccnc4)n3C)c(=O)n2c1	Wee1 stabilizer 23 | Wee1 stab conf inactive
O=C(NCc1ccccc1)c1ccc(CSc2ccccc2)o1	none
COc1ccc(-c2coc3cc(OC)cc(O)c3c2=O)cc1	none (no result: HSV augment)
Cc1cccc(OCC(=O)O/N=C(\N)c2ccccn2)c1C	Wee1 stabilizer 11.2 | Wee1 stab conf inactive
CN1/C(=C\C(=O)Nc2cccc(Cl)c2)C(C)(C)c2ccccc21	Wee1 stabilizer 19 | Wee1 stab conf inactive
CC1CCc2nc(NC(=O)CSc3nc4ccccc4o3)sc2C1 (configuration not stated)	none
N/C(=N\OC(=O)c1ccco1)c1ccc(Br)cc1	Wee1 stabilizer 15 | Wee1 stab conf inactive
C=CCCCCCCCCC(=O)Nc1c[nH]c(=O)[nH]c1=O	none
CC(=O)N1c2c(cc(Br)cc2S(=O)(=O)NCC2COc3ccccc3O2)CC1C (configuration not stated)	none
O=C(COC(=O)/C=C/c1ccccc1Cl)NCc1ccco1	none
CN(C)CCCN1C(=O)C(=O)/C(=C(/O)c2ccc3c(c2)OCO3)C1c1ccccn1 (configuration not stated)	none (no result: HSV augment)
Cc1cccc2c(CC(=O)Nc3ccccc3)noc12	Wee1 stabilizer 13.4 | Wee1 stab conf inactive
COc1cccc(C(=O)Nc2ccc(-c3nc4ccccc4o3)c(O)c2)c1	Wee1 stabilizer 11.6 | Wee1 stab conf inactive
CCOC(=O)Cc1csc(NC(=O)/C=C/c2ccc(OC)cc2)n1	none
CCCCOCCCNC(=O)c1ccc(OCC)cc1	none
COc1ccccc1Nc1nc(N)nc(CCl)n1	none (no result: Hsp70 activator, DTT redox prof)
O=C1c2ccccc2NC(c2ccccc2)N1Cc1ccco1 (configuration not stated)	Wee1 stabilizer 14.6 (no result: HSV augment) | Wee1 stab conf inactive
C=CCNC(=O)/C=C/c1c(F)cccc1Cl	Wee1 stabilizer 13 | Wee1 stab conf inactive
